AmpC inh detg – qHTS Inhibitors of AmpC Beta-Lactamase (assay with detergent) | 370,000 tested, 0.041% active | P00811 | AmpC hydrolysis of nitrocefin, absorbance 480 nm, 0.01% Triton | Potency, µM (top dose mostly 114 µM), most hits filed as inhibitors; further: nearly all actives have a fitted effect of over 25% in size
Target sequence (P00811 whole entry, looked up): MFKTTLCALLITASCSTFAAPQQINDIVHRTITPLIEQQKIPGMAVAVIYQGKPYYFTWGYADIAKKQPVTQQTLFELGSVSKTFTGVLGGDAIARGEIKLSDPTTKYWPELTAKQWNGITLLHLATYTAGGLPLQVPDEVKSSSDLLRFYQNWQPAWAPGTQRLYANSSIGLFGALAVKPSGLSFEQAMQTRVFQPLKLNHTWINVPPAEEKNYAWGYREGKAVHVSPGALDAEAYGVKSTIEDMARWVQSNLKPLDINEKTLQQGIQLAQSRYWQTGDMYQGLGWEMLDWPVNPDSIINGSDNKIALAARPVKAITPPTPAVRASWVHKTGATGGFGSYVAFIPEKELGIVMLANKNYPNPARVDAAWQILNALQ
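AmpC (5.3 nM in the dispensed reagent) in 20 mM phosphate pH 7.0 with 0.01% (detergent screen) or 0.0001% Triton X-100 was preincubated with compounds for 15 min at room temperature. Nitrocefin was then added from an 800 uM solution, and hydrolysis was followed at 480 nm.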
Shiga inhibitor – A qHTS for Small Molecule Inhibitors of Shiga Toxin; inhibition, % at 38.7 µM; 290,000 tested, 9.2% active; Vero cells, Shiga toxin protein synthesis inhibition reporter; AID 2315, 2010; in the data active means inhibition mostly above about 28%, no sharp cut-off; inactive means mostly below about 43%
NS1 function inh – qHTS Assay for Inhibitors of Influenza NS1 Protein Function; Potency, µM (series often up to 46.1 µM); 270,000 tested, 0.4% active; AID 2326, 2010; calls by dose curve; further: actives are rising curves; nearly all actives have a fitted effect of over 50% in size
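In this qHTS, NS1 from influenza A is expressed in budding yeast, where it slows growth. Cells are switched from glucose to 2% galactose medium (pH 6.0, -URA), treated with compound, and growth recovery is read at OD600.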
AmpC inh no detg – qHTS Inhibitors of AmpC Beta-Lactamase (assay without detergent); P00811; AmpC nitrocefin hydrolysis, absorbance 480 nm, 0.0001% Triton; Potency, µM (titrated, usually from 57.1 µM), actives largely listed as inhibitors; 330,000 tested, 0.52% active; AID 485341, 2010; further: nearly all actives have a fitted effect of over 20% in size
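AmpC (5.3 nM in the dispensed reagent) in 20 mM phosphate pH 7.0 with 0.01% (detergent screen) or 0.0001% Triton X-100 was preincubated with compounds for 15 min at room temperature. Nitrocefin was then added from an 800 uM solution, and hydrolysis was followed at 480 nm.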
Cycloheximide cs – Cycloheximide Counterscreen for Small Molecule Inhibitors of Shiga Toxin. max response, %. cell reporter, cycloheximide protein synthesis inhibition counterscreen. AID 2314, 2010. 300,000 tested, 12% active; in the data active means max response mostly above about 13%, no sharp cut-off; inactive means mostly below about 14%; further: read at 38.3 µM for the half of the compounds with a filed dose
A number is an active result; n = inactive; u = inconclusive; x = not tested or not shown. The sample as a whole holds a higher share of hits than the screen did. Unless noted, the call rests on the fitted dose curve; in most records, active means well fitted curve in the direction sought with a large enough effect; inconclusive means small, poorly fitted or top-dose-only effect, or another doubt; inactive means no such curve, though single readings can be large; an effect the other way counts as inactive or inconclusive.

SMILES	AmpC inh detg	Shiga inhibitor	NS1 function inh	AmpC inh no detg	Cycloheximide cs
COc1ccc(Cl)cc1NC(=O)CSc1nccn1-c1ccc(Cl)cc1	n	x	x	x	x
CCOC(=O)c1c(Nc2ccccc2)sc(/C=C2\C=Nc3ccccc32)c1O	u	n	n	n	n
Cc1ccc(C(=O)Nc2ccc(F)cc2)o1	u	32	n	n	n
CC(=O)NCC(=O)N1CCCC(C(=O)c2ccc(-c3ccccc3)c(F)c2)C1 (stereo unspecified)	n	n	n	n	n
CC(C)CSc1nnc2c(n1)[nH]c1ccccc12	u	n	n	n	32
O=C1NC(=O)C(Cc2ccccc2)(c2cccnc2)N1 (stereo unspecified)	n	n	n	n	n
C=CCN(CC=C)S(=O)(=O)c1ccc(NC(=S)NC(=O)C2CC2)cc1	n	n	n	n	n
CCCCN(CC)C(=O)CSc1nc2c(sc3ccccc32)c(=O)n1CCc1ccccc1	n	x	x	x	x
COc1nc(C)ccc1-c1noc(-c2ccccn2)n1	n	144	n	n	57
COc1nc2cc(C)ccc2cc1-c1noc(-c2cccnc2)n1	u	n	n	n	n
Cc1cc(Nc2ccc([N+](=O)[O-])cc2)nc2ccccc12	n	n	n	n	n
Cc1cc(C(=O)NCC(=O)OCC(=O)N(C(C)C)C(C)C)ccc1[N+](=O)[O-]	n	n	n	n	n
CCOc1ccc(NC(=O)CSc2nccn2Cc2ccco2)cc1	n	41	n	n	31
CCOc1ccc(N2CC(C(=O)N3CCCc4ccccc43)CC2=O)cc1 (stereo unspecified)	n	64	n	n	31
COCc1cc(=O)n2[nH]c(-c3cccc(Br)c3)cc2n1	n	n	n	n	27
COc1ccc2nc(SCc3ccccc3C)nc(C)c2c1	n	n	n	n	12.1
Nc1nc2ccc([N+](=O)[O-])c(N)c2s1	n	n	n	n	n
CCOC(=O)c1ccc(CNC(=O)c2cc(C(C)(C)C)oc2C)o1	u	n	n	n	n
CSc1ccc(/C=N/NC(=O)c2cc(O)cc(O)c2)cc1	n	41	n	n	22
COc1c(C(=O)NCCSC(C)(C)C)ccc2ccccc12	n	39	n	n	13
Cc1ccc(NC(=O)Nc2cnccn2)cc1	u	72	n	n	63
C=Cc1ccc(S(=O)(=O)O)cc1	x	n	x	x	n
COc1ccc(OC)c(Cc2nnc(CCC(=O)NCc3ccsc3)o2)c1	n	37	n	n	17
O=C(NCc1nc2ccccc2[nH]1)C1=C[C@@H](C2CCCCC2)C[C@@H](OCc2ccc(CO)cc2)O1	n	46	n	n	n
COc1ccc(Nc2ccc(Nc3ccc(OC)cc3)nn2)cc1	n	n	n	n	n
SMILES	AmpC inh detg	Shiga inhibitor	NS1 function inh	AmpC inh no detg	Cycloheximide cs
COc1ccc(CNCc2c(C(=O)O)c(C)n(Cc3ccc(Cl)cc3)c2C)c(OC)c1	n	x	x	x	x
COc1ccccc1-c1nc(-c2ccccn2)no1	n	n	n	n	n
CC(C)Oc1ccc(CCN=C(N)N=C(N)N)cc1Cl	n	51	n	n	29
Nc1nc(-c2ccccn2)nc(N)c1Cc1c(F)cccc1Cl	n	n	x	n	34
COc1cccc(NC(=O)N2CCC(CN3CCOCC3)CC2)c1	n	x	x	x	x
Cc1cc(-c2nc3ccccc3[nH]2)ccc1N	n	144	x	n	n
Cc1ccc(NC(=O)Cn2nc3c(cc2=O)CCCC3)cc1Cl	n	x	x	x	x
CC(C)(C)C1CCC(N2CCN(c3ccccc3)CC2)CC1 (stereo unspecified)	u	n	n	n	n
O=C(Nc1ccc2c(c1)CCC2)c1cc2ccccc2o1	u	55	n	n	65
CCOC(=O)C1CCN(C(=O)CSc2nc3ncccc3[nH]2)CC1	u	n	n	n	n
O=C(c1ccc(C(F)(F)F)cc1)C1CCCN(C(=O)CN2CCCC2=O)C1 (stereo unspecified)	n	n	n	n	n
Nc1nc(-c2ccccn2)nc(N)c1Cc1ccc(Cl)cc1Cl	u	56	x	n	37
Nc1cc(-c2ccc(Cl)cc2)nn1S(=O)(=O)c1cccc2nsnc12	n	n	n	22µM	n
Cc1ccc(NC(=O)Nc2ccc3c(c2)CCC3)cc1C	n	n	n	n	n
COc1cc(N/C(=N/S(=O)(=O)c2ccccc2)c2ccccc2)ncn1	n	68	n	x	46
Cc1ccc(C)c(OCc2cc(C(=O)N3CC[C@@H]4CCCC[C@H]4C3)no2)c1	n	105	n	n	33
Nc1nc(-c2ccccc2)c(N=Nc2cccnc2)s1	n	n	x	n	n
O=C(NN/C(=N/S(=O)(=O)c1ccc(Cl)cc1)c1ccccc1)c1ccc(O)cc1	n	56	n	n	67
O=C(Cc1ccc(Br)cc1)N1CCc2ccccc2C1	n	x	n	n	39
COc1cccc(NC(=O)C2CCN(S(=O)(=O)c3c(C)noc3C)CC2)c1	n	x	x	x	x
CC(C)CSc1nnc2c3ccccc3n(C)c2n1	n	x	n	n	34
CC(=O)c1c(C)oc2c1cc(NS(=O)(=O)c1ccc(Br)cc1)c1ccccc12	n	x	x	x	x
Cc1cccc(Nc2nnc(SCC(=O)NCc3cccs3)s2)c1	n	62	n	n	19
CCOc1ccc(NC(=O)Cn2c(=O)n(Cc3ccco3)c(=O)c3ccc(C(=O)NC4CCCC4)cc32)cc1	n	x	x	x	x
COc1ccc(NC(=O)CSc2nccn2Cc2ccco2)cc1	u	124	n	n	56
SMILES	AmpC inh detg	Shiga inhibitor	NS1 function inh	AmpC inh no detg	Cycloheximide cs
N#Cc1c(-c2ccco2)cc(-c2ccccn2)nc1N	n	n	n	n	33
COc1ccc(OC(=O)N2CCOCC2)cc1	u	n	n	n	n
COc1ccc(CCNC(=O)C2Cc3ccccc3C(=O)O2)cc1 (stereo unspecified)	n	n	x	n	n
O=C(Cc1cccc(NC(=O)C2CCCN(C(=O)C3CCCCC3)C2)c1)Nc1cccc(C(=O)N2CCCC2)c1 (stereo unspecified)	n	x	x	n	x
N#Cc1cn(N2CCCCC2)c(=O)[nH]c1=O	n	n	n	n	n
CCOC(=O)c1c(C)oc2c1c(C=NCc1ccccn1)c(O)c1ccccc12	n	47	n	n	29
Cc1nn(-c2ccccc2)c2c1C(c1ccc(F)cc1F)C(C#N)=C(N)O2 (stereo unspecified)	u	n	n	u	n
COc1ccccc1CCNC(=O)Cn1ccc2cc(S(=O)(=O)N3CCC(C)CC3)ccc21	n	n	n	n	n
O=C(NN1C(=O)c2ccccc2C1=O)C1C2CCCCC21 (stereo unspecified)	u	n	n	n	11
CCn1c(C)c(C)c2cc(C(=O)NCc3ccc(OC)cc3OC)ccc21	n	x	x	x	x

High-throughput results (PubChem)
